Here are results for 11 compounds from PubChem BioAssay.

Results filed as inconclusive are left out. The source made the active and inactive calls. Unless noted, the rule behind the calls is not given here.

A short description of experiment [1]: compounds altering circadian rhythm period length – cell-based, LOPAC library, luminescence reporter (AID 2774).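 Note: values are relative to mean of DMSO wells on each plate.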 The note with it: circadian reporter cells, at 7 µM, actives lie on both sides.
Experiment [2] deals with Aerobactin synthetase IucA (Klebsiella pneumoniae). The experiment is described as follows: inhibition of K. pneumoniae IucA enzyme – biochemical, Tocris library, absorbance (AID 1345561).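 Note: 100% = enzyme without compound and 0% = no enzyme.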 The note with it: purified IucA enzyme assay, absorbance (OD) read-out; stronger effect = lower value;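 tested at 8 µM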.
The nature of experiment [3]: GFP-Q80 aggregate reduction, neuronal-like cells, cell-based, NGF-treated PC12, GFPQ80 (AID 1614).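 Note: lower means fewer inclusions and 0 means no inclusions at all.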 The note with it: PC12 NGF-treated GFP-polyQ80 inclusion reduction.
Experiment [4] concerns Hepatitis C virus NS3 helicase. The experiment is described as follows: blockers of NS3h binding to ssDNA – biochemical, fluorescence polarization, LOPAC1280 library, primary screen (AID 687035; in the data active = inhibition above about 37%). The note with it: Purified HCV NS3 helicase, Cy5-dT15 ssDNA binding fluorescence polarization; stronger effect = higher value; concentration not given here. In general terms: Fluorescence polarisation rises when a labelled molecule tumbles more slowly, as on binding a larger partner.

Experiment [5] is described as follows: compounds altering Cy5-DNA-NS3h complex signal – biochemical, LOPAC1280, artefact control for HCV NS3 helicase inhibitor project (AID 687037). Conditions: Cy5-DNA-NS3h complex fluorescence interference counterscreen. (A counterscreen serves to expose hits that act by an unwanted route or on another target.)
Experiment [6] is described as follows: blockers of cellular phospholipid synthesis – cell-based, LOPAC library, screen 4, primary screen (AID 1347384). Conditions: animal cells, phospholipid biosynthesis inhibition screen; at 10 µM.
Experiment [7] can be described thus: compounds altering viability of human ES cells (AID 493140).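 Note: cells exposed to compounds for four days before counting.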 The note with it: human embryonic stem cell survival screen; stronger effect = higher value.
Experiment [8] can be described thus: viability loss in pontine glioma line – cell-based, SU-DIPG-XXV, MIPE5.0, CellTiter-Glo, qHTS, dose response (AID 1347065; cut-off not given, nearly all actives have AC50 up to about 26 µM;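 note: cells exposed to compound for 48 hours before ATP readout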). Conditions: CellTiter-Glo ATP luminescence.
Experiment [9] is described as follows: growth inhibition of DIPG cells – cell-based, MIPE4.0 library, CellTiter-Glo luminescence, qHTS (AID 1347066; cut-off not given, nearly all actives have AC50 up to about 30 µM;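 note: cells exposed to compound for 48 hours before readout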). The note with it: SU-DIPG-VI viability, CellTiter-Glo ATP luminescence. (In general: ATP-based viability assays read luminescence as a measure of living cells.)
Experiment [10] in a line: growth inhibition of DIPG cells – cell-based, MIPE5.0 library, qHTS (AID 1347068; cut-off not given, nearly all actives have IC50 up to about 30 µM). The note with it: SU-DIPG-XXV viability.
Experiment [11] concerns the target NAD(+) hydrolase SARM1 (Homo sapiens) (UniProt Q6SZW1). The experiment is described as follows: blocking NAD cleavage by SARM1 SAM-TIR – cell lysate, NAD-Glo luminescence (AID 1508614;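 active = compound whose remaining NAD level is above about 45 nM, limit read from the data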;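 note: higher remaining NAD means stronger inhibition of SARM1 NADase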). The note with it: SAM-TIR HEK293T lysate NADase, at 1 µM, stronger effect = higher value.
A short description of experiment [12]: viability loss in pontine glioma line – cell-based, SU-DIPG-XIII, MIPE5.0, CellTiter-Glo, qHTS, dose response (AID 1347064; cut-off not given, nearly all actives have AC50 up to about 23 µM). The note with it: CellTiter-Glo ATP luminescence.

NAD(+) hydrolase SARM1 (Homo sapiens), sequence (Q6SZW1 whole entry, looked up): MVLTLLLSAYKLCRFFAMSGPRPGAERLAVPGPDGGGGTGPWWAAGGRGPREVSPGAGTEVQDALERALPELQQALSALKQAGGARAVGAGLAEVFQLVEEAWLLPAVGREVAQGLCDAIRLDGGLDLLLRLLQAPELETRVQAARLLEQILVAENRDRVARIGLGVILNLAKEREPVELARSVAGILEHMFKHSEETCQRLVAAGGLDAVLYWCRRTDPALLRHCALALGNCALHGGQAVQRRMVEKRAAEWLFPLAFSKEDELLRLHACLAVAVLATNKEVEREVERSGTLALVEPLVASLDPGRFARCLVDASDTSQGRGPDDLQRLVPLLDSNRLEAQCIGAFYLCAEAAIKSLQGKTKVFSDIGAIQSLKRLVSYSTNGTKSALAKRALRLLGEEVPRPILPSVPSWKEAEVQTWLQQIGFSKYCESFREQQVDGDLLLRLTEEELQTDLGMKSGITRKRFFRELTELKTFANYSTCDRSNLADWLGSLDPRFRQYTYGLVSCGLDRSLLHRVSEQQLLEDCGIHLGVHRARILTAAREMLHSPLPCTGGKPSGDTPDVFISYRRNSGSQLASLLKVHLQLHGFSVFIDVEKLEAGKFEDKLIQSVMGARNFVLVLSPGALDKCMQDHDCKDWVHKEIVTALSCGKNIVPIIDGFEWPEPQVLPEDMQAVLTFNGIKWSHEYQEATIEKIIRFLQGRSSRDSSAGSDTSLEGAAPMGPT

Take `O=C(O)c1cc(=O)c2ccc(Cl)cc2[nH]1`: in experiment [1], the period change is -0.105 h (inactive). In [2], the remaining activity is 104% (inactive).

For the compound `O=C(O)c1cc(=O)c2ccccc2[nH]1`, the inclusion score in experiment [3] was 2. Further, in experiment [1], the period change is 0.025 h (inactive). In addition, in experiment [4], the inhibition was -6% (inactive). The fluorescence ratio (interference) in [5] is 1 (inactive). For the same compound, in experiment [2], the remaining activity was 94.6% (inactive). In experiment [6], the compound was called inactive.

On to `C=C(C)[C@@H]1CC[C@]2(C(=O)O)CC[C@]3(C)[C@H](CC[C@@H]4[C@@]5(C)CC[C@H](O)C(C)(C)[C@@H]5CC[C@]43C)[C@@H]12`, for which the survival in experiment [7] is 9.75 (inactive). For the same compound, the AC50 in [8] was 14.8 µM (active). In addition, the compound was called inactive in [9] and in experiment [10].

On to `CC(=O)[C@H]1CC[C@H]2[C@@H]3CCC4=CC(=O)CC[C@]4(C)[C@H]3CC[C@]12C`, for which, in experiment [1], the period change is 0.25 h (inactive). Moreover, the survival in experiment [7] is 8.58 (inactive). Besides, in experiment [4], the inhibition was -4% (inactive). Besides, in experiment [5], the fluorescence ratio (interference) is 0.9 (inactive). For the same compound, the compound was called inactive in [6]. The remaining NAD in [11] was 10 nM (inactive).

Turning to `C[C@H](CCC(=O)O)[C@H]1CC[C@H]2[C@@H]3[C@H](O)C[C@@H]4C[C@H](O)CC[C@]4(C)[C@H]3CC[C@]12C`, the survival in experiment [7] is 11.7 (inactive). Moreover, the compound was classed as inactive in experiment [12], in experiment [9] and in experiment [10]. In experiment [11], the remaining NAD was 10 nM (inactive).

In the case of `CC1(C)[C@@H](O)CC[C@]2(C)[C@H]3C(=O)C=C4[C@@H]5C[C@@](C)(C(=O)O)CC[C@]5(C)CC[C@@]4(C)[C@]3(C)CC[C@@H]12`, the compound was called inactive in experiment [9] and in experiment [10]. Also, the remaining NAD in experiment [11] is 10 nM (inactive).

As for `COc1ccc([C@@H]2CC(=O)c3c(O)cc(O[C@@H]4O[C@H](CO[C@@H]5O[C@@H](C)[C@H](O)[C@@H](O)[C@H]5O)[C@@H](O)[C@H](O)[C@H]4O)cc3O2)cc1O`, the compound was called inactive in experiment [12], in experiment [8], in [9] and in experiment [10].

As to `CC1(C)[C@@H](O[C@H]2O[C@H](C(=O)O)[C@@H](O)[C@H](O)[C@H]2O[C@@H]2O[C@H](C(=O)O)[C@@H](O)[C@H](O)[C@H]2O)CC[C@]2(C)[C@H]3C(=O)C=C4[C@@H]5C[C@@](C)(C(=O)O)CC[C@]5(C)CC[C@@]4(C)[C@]3(C)CC[C@@H]12`, the call in [9] was inactive.

Turning to `C[C@@H]1[C@H](O)[C@@H](C)/C=C/C=C/C=C/C=C/C=C/C=C/C=C/[C@H](O[C@@H]2O[C@H](C)[C@@H](O)[C@H](N)[C@@H]2O)C[C@@H]2O[C@](O)(C[C@@H](O)C[C@@H](O)[C@H](O)CC[C@@H](O)C[C@@H](O)CC(=O)O[C@H]1C)C[C@H](O)[C@H]2C(=O)O`, the compound was called inactive in experiment [9] and in experiment [10]. In addition, in [11], the remaining NAD is 10 nM (inactive).

Regarding `COc1cccc(OC)c1OCCNCC1COc2ccccc2O1` (stereo unspecified), the period change in [1] was 0.335 h (inactive). The inhibition in experiment [4] was -1% (inactive). Further, the fluorescence ratio (interference) in experiment [5] is 1 (inactive). Further, the remaining activity in experiment [2] is 108% (inactive). Besides, in experiment [6], the compound was called inactive.

With `CC(C)C[C@H]1C(=O)N2CCC[C@H]2[C@]2(O)O[C@](NC(=O)[C@@H]3C=C4c5cccc6[nH]c(Br)c(c56)C[C@H]4N(C)C3)(C(C)C)C(=O)N12`, in experiment [1], the period change was 0.365 h (inactive). Besides, in experiment [7], the survival is 29.8 (inactive). For the same compound, the inhibition in experiment [4] is 2% (inactive). For the same compound, the fluorescence ratio (interference) in experiment [5] was 0.9 (inactive). Moreover, in experiment [2], the remaining activity was 93.8% (inactive). For the same compound, the call in experiment [6] was inactive. Further, in experiment [11], the remaining NAD was 10 nM (inactive).

For orientation: remaining activity means the signal under treatment as a percentage of the control signal. What is called inhibition is the drop in the measured response relative to a control, in per cent. For orientation: AC50 means the concentration giving half of the maximal activity seen.
